Source: PubChem
Hits are enriched below; roughly 4.8% of the tested compounds scored in any of these assays.
ATXN2 expr inh = inhibitors of ATXN2 expression; Potency, µM (titrated, usually from 57 µM), most hits filed as inhibitors; HEK-293 ATXN2-luciferase reporter, luminescence, 24 h; 360,000 compounds, 0.72% hits; note: nearly all actives have a fitted effect of over 55% in size
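ATXN2-luciferase reporter cells (luciferase flanked by upstream and downstream ATXN2 gene portions) were treated 24 h at 37 °C with compounds at up to 57 uM. SteadyGlo luminescence gave expression; GF-AFC fluorescence gave viability.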
S2 tox = reduces viability in counter-screen for ATXN expression inhibitors | S2 cells (HEK-293 line with an ATXN2-luciferase reporter) viability, CellTiter-Fluor protease fluorescence, 24 h | Potency, µM (top dose mostly 56.7 µM), hits mostly cytotoxic | 400,000 compounds, 0.49% hits | AID 651635; note: nearly all actives have a fitted effect of over 40% in size
DRD3 antagonist = blocks the human D3 dopamine receptor | 360,000 compounds, 2.5% hits | max response, negative = inhibition, % | D3R cells, DiscoveRx beta-arrestin luminescence, antagonist mode; active compounds read low | P35462; in the data active = max response below about -50%; inconclusive = no clear call, values can overlap the other calls
Target sequence (P35462 whole entry, looked up): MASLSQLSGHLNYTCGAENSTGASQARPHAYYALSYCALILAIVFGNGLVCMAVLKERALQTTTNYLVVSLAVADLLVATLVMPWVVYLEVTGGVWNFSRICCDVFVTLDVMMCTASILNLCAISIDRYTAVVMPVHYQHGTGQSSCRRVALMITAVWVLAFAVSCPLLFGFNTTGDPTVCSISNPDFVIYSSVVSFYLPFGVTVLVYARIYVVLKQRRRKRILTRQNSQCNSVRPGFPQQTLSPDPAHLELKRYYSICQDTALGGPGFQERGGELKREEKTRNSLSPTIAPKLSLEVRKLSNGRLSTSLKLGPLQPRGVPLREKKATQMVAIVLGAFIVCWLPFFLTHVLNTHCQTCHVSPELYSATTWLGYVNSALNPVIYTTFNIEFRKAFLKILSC
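Cells expressing the human receptor were seeded at 1500 cells/well, incubated overnight at 37 degrees C in 5% CO2, then exposed to library compounds with dopamine controls for 90 minutes at 37 degrees C before luminescent detection.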
D3 ag = D3 dopamine receptor (human) agonism. D3R DiscoveRx beta-arrestin cells, luminescence, 90 min. max activation, %. 410,000 compounds, 0.58% hits. AID 652048; in the data active = max activation above about 30%
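Agonist mode: compounds and dopamine controls were applied to plated cells for 90 min at 37 degrees C after an overnight attachment at 1500 cells/well. Luminescent read-out followed 30 - 60 minutes at room temperature with DiscoveRx detection reagent.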
TGFb SMAD3 inh = TGF-b pathway inhibition | HepG2 CAGA-GFP TGF-b/SMAD3 reporter, GFP fluorescence, 18 h; TGF-beta stimulated, 500 pg/mL final | Potency, µM (titrated, usually from 46.1 µM), actives largely listed as inhibitors | 410,000 compounds, 1.2% hits; note: nearly all actives have a fitted effect of over 65% in size
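HEPG2 CAGA-GFP, 1000 cells/well; 2 h settle, 37 C; cpd via pin tool; TGF-b 500 pg/mL final; 18 h, 37 C; GFP imaging ex488/em500-530; %Activity normalised to -TGF-b and +DMSO controls; CRC fit, curve class.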
HepG2 tox = HepG2 cytotoxicity, counter-screen for TGF-b inhibitors | 410,000 compounds, 0.76% hits | HepG2 CAGA-GFP viability, ATP luminescence, 18 h | Potency, µM (titrated, usually from 46.1 µM), most hits filed as cytotoxic | AID 588856
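HepG2 CAGA-GFP cells (1000/well, DMEM with 1% FBS) received compound, then TGF-beta at 500 pg/mL final, and were incubated 18 hours at 37 degrees C. Viability was read by CellTiter-Glo luminescence. Media-only wells were set as complete cell-killing and DMSO as no toxicity.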
Large screens that a line does not name were inactive. Unless noted, calls come from the whole dose curve; as a rule, active = well fitted curve in the direction sought with a large enough effect; inconclusive = small, poorly fitted or top-dose-only effect, or another doubt; inactive = no such curve, though single readings can be large; an effect the other way counts as inactive or inconclusive.

C[C@@H]1CN([C@H](C)CO)C(=O)Cc2cc(NS(=O)(=O)c3ccc(F)cc3)ccc2O[C@H]1CN(C)Cc1ccc(C(=O)O)cc1	none
O=C(N/N=C/c1cc(Br)ccc1O)c1ccncc1	ATXN2 expr inh 2.8µM, TGFb SMAD3 inh inconclusive
CC(=O)Nc1ccc(Oc2sc(C(=O)c3ccccc3)c(N)c2C#N)cc1	TGFb SMAD3 inh 10µM
Cc1ccc(CCNC(=O)c2ccc3c(c2)c(C)c(C)n3Cc2ccccc2)cc1	none (no result: ATXN2 expr inh, S2 tox, DRD3 antagonist)
O=C(CCc1ccccc1)NC1(Cc2ccccc2)CCN(CCc2cccs2)C1=O (configuration not stated)	S2 tox inconclusive, TGFb SMAD3 inh inconclusive
Cc1ccc(SCC(=O)Nc2ccc(N3CCN(C)CC3)c(F)c2)c(C)c1	DRD3 antagonist -98 (no result: ATXN2 expr inh)
CCOc1ccccc1OCCN1CCCC1	none (no result: ATXN2 expr inh)
Nc1ccn(CC(=O)NCCCc2ccccc2)c(=O)n1	none
O=C(Cc1ccc2c(c1)OCCO2)N/N=C/c1ccco1	none (no result: ATXN2 expr inh)
CCc1nc2ccc(C(=O)Nc3ccc(C(=O)N(C)C)cc3)cn2c1N(C)CCCc1ccccc1	ATXN2 expr inh inconclusive, S2 tox 28µM
CCOc1ccc(S(=O)(=O)Nc2ccc3c(c2)c(C(C)=O)c(C)n3S(=O)(=O)c2ccc(OCC)cc2)cc1	TGFb SMAD3 inh 11µM (no result: ATXN2 expr inh, S2 tox, DRD3 antagonist)
O=C(N/N=C\c1ccc([N+](=O)[O-])o1)C1COc2ccccc2O1 (configuration not stated)	TGFb SMAD3 inh 15.8µM
COc1cc2c(cc1OC)C(c1ccc(O)cc1)NCC2 (configuration not stated)	none
COc1ccc(-c2cc(C3CCN(CC(O)C(F)(F)F)CC3)[nH]n2)cc1 (configuration not stated)	none (no result: ATXN2 expr inh)
CCS(=O)(=O)c1ncc(Cl)c(C(=O)N2CCN(c3ccc(OC)cc3)CC2)n1	HepG2 tox 11µM (no result: ATXN2 expr inh, S2 tox, DRD3 antagonist, TGFb SMAD3 inh)
c1ccc(-c2csc(NNC3=NCCCCC3)n2)cc1	S2 tox inconclusive, TGFb SMAD3 inh inconclusive
CCN(C(=O)Cn1nc(Cc2cccnc2)c2ccccc2c1=O)c1cc(C)ccc1C	TGFb SMAD3 inh inconclusive (no result: ATXN2 expr inh, S2 tox, DRD3 antagonist)
COc1ccc(NC(=O)COc2cc(O)c3c(c2)OC(C)(C)CC3=O)cc1	none
COc1cccc(NC(=S)N(CCN(C)C)Cc2cccs2)c1	none
Cc1cccn2c(=O)c(/C=C(\C#N)C(=O)NC3CCS(=O)(=O)C3)c(Oc3ccccc3Cl)nc12 (configuration not stated)	TGFb SMAD3 inh inconclusive
O=C(NC(NC(=S)Nc1ccccc1Cl)C(Cl)(Cl)Cl)c1cccc(Cl)c1 (configuration not stated)	ATXN2 expr inh inconclusive, S2 tox inconclusive, DRD3 antagonist inconclusive, TGFb SMAD3 inh inconclusive
COc1cc([N+](=O)[O-])cc(/C=N/NC(=O)CSc2nnc(-c3ccccc3)n2C)c1O	DRD3 antagonist -52
C[C@H](CO)N1C[C@H](C)[C@@H](CN(C)Cc2ccccc2)Oc2c(NC(=O)C3CCCCC3)cccc2C1=O	ATXN2 expr inh inconclusive, S2 tox 20µM, TGFb SMAD3 inh inconclusive
CCCCCn1c(NCc2ccco2)nc2ccccc21	S2 tox inconclusive
CC(C)(C)c1ccc(-n2ncc3c2CCCC3NC(=O)CN2CCCC2=O)cc1 (configuration not stated)	HepG2 tox 12.6µM
Cc1ccc2c(=O)cc(C(=O)Nc3ccc(S(=O)(=O)N(C)Cc4ccccc4)cc3)oc2c1C	none (no result: DRD3 antagonist)
CNC(=S)N/N=C/c1cc(Br)cc(Br)c1O	DRD3 antagonist inconclusive
O=C(c1cccc(C(=O)N(c2ccccn2)C2CCCCC2)c1)N(c1ccccn1)C1CCCCC1	S2 tox inconclusive, DRD3 antagonist -54
Cc1c(Cc2c(C)n(C)n(-c3ccccc3)c2=O)c(=O)n(-c2ccccc2)n1C	none
COc1ccc(-c2nncnn2)cc1	DRD3 antagonist -52
